Activity calls are given as the source filed them. Cut-off read from the data, not from the text of the source: active = inhibition above about 50%; inactive = the rest.

In general, inhibition refers to the change of the read-out against control, counted positive when it falls.

This test deals with Prolyl endopeptidase-like (Mus musculus) (UniProt Q8C167). Briefly: mouse PREPL enzyme inhibition by screening hits – biochemical, gel-based competitive ABPP, fluorescence, HTS hits, PREPL inhibitor project (AID 624481). Conditions: purified mouse PREPL, at 20 µM, active compounds read high.
Prolyl endopeptidase-like (Mus musculus), sequence (Q8C167 whole entry, looked up): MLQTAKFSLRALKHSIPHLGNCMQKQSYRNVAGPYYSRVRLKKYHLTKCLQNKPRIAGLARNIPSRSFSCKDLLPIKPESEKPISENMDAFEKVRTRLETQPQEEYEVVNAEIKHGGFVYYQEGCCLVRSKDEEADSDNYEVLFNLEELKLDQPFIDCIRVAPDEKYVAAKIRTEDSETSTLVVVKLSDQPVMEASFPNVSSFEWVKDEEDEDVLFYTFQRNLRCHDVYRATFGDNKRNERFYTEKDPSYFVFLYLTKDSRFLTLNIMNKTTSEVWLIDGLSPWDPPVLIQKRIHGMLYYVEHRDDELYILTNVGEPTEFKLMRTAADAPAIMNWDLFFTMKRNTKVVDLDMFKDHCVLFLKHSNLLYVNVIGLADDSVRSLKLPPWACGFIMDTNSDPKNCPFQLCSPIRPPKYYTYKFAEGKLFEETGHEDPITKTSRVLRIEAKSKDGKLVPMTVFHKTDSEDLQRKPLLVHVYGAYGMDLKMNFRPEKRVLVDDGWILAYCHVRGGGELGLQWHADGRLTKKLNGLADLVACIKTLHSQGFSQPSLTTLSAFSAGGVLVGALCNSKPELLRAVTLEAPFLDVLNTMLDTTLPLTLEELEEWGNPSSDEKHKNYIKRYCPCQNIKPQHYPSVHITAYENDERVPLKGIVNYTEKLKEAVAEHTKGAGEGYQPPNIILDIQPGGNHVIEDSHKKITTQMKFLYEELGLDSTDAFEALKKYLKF
Turning to `CN(C)CCc1cc2c(c3c1ccc1ccccc13)OCO2`, the inhibition is -26% (inactive). The result for `Oc1sc(C=Nc2ccc(F)cc2)c2ccccc12` reads 20% (inactive); that for `C(=NNc1nc2ccccc2[nH]1)c1c[nH]c2ccccc12`, 36% (inactive). Then `CN(C)S(=O)(=O)c1cccc(-c2csc(=Nc3ccccc3)n2CCCN2CCOCC2)c1`, with -41% (inactive).

For the compound `Cc1ccc(Nc2nc(NCCO)c3ccccc3n2)cc1C`, the inhibition is -33% (inactive).

Turning to `Cc1noc(C)c1S(=O)(=O)Nc1ccc2c(c1)C(=O)N([C@H](C)CO)C[C@H](C)[C@@H](CN(C)C(=O)Nc1ccc(C(F)(F)F)cc1)O2`, the inhibition is -1% (inactive).

In the case of `O=C(c1cc([N+](=O)[O-])ccc1Cl)N1CCN(c2ccc([N+](=O)[O-])cc2)CC1`, the inhibition is -51% (inactive). Then `COc1cc(-c2nnc3sc(Cc4ccc(Cl)cc4)nn23)cc(OC)c1OC`, with 14% (inactive); and `COCCn1c(-c2ccc(Br)cc2)csc1=Nc1cccnc1`, with 43% (inactive); and `COc1ccc(N2CCN(c3cc(C)nc4ccc(OC)cc34)CC2)cc1`, with -69% (inactive). The result for `Oc1c(CN2CCOCC2)cc(COCc2ccccc2)c2cccnc12` reads -145% (inactive); that for `CCN1C(=O)CC(c2ccccc2)N(C2CCCC2)c2nc(Nc3ccc(C(=O)NC4CCN(C)CC4)cc3OC)ncc21` (configuration not stated), -25% (inactive); that for `O=C(C1=C[C@@H](c2ccc(C(F)(F)F)cc2)C[C@@H](OCCCCO)O1)N1CCN(Cc2ccccc2)CC1`, -70% (inactive). The result for `c1ccc(N2CCN(c3nc(-c4ccccn4)nc4ccccc34)CC2)cc1` reads -283% (inactive); that for `Nc1nn(-c2ccccc2)c(N)c1N=Nc1cccc(F)c1`, 0% (inactive); that for `O=C(Nc1ccc2c(c1)OCCO2)c1cccc2nc3ccccc3nc12`, -12% (inactive).

With `Oc1ccc(Nc2nc(N3CCCC3)c3ccccc3n2)cc1`, the inhibition was -60% (inactive).

Regarding `Cc1cccc(OCC(=O)Nc2ccc(N3CCN(C(=O)c4ccco4)CC3)cc2)c1`, the inhibition was -15% (inactive). Then `CCCCCCCCCCCCCCCC[N+](C)(C)CCN(Cc1ccc(OC)cc1)c1ncccn1`, with 81% (active); and `Cc1ccc(OCC(=O)Nc2ccc(N3CCN(C(=O)c4ccco4)CC3)cc2)c(C)c1`, with -7% (inactive); and `CCCCCNC(=O)c1ccc2c(=O)[nH]c3c(C(=O)NCC4CCCO4)sc(=S)n3c2c1` (configuration not stated), with -19% (inactive). The result for `COc1cc(NC(=O)CN2CCN(c3ccccc3F)CC2)c(C)cc1[N+](=O)[O-]` reads -92% (inactive). The result for `COc1ccc(C(=O)c2coc3ccc(O)c(CN4CCOCC4)c23)cc1` reads -78% (inactive). As for `CN(C)c1ccc(C(CNC(=O)c2ccccc2F)c2c[nH]c3ccccc23)cc1` (configuration not stated), the inhibition was -10% (inactive). With `COc1cc2c(cc1OC)C(Cc1ccc(O)c(Oc3ccc(C[C@H]4c5cc(OC)c(OC)cc5CCN4C)cc3)c1)N(C)CC2` (some centres not stated), the inhibition was 66% (active). The result for `COc1ccc(C(=O)c2coc3ccc(O)c(CN4CCCCC4)c23)cc1` reads -53% (inactive); that for `C#CCOCCOCCOCCNc1nc(N2CCN(C(=O)[C@H]([C@@H](C)CC)n3cc([C@@H](N)Cc4ccc(O)cc4)nn3)CC2)nc(N2CCN(C(=O)[C@H](Cc3cc4ccccc4[nH]3)n3cc([C@@H](N)CC(C)C)nn3)CC2)n1`, -105% (inactive). Then `Cc1cccc(OCC(=O)Nc2ccc(N3CCN(C(=O)c4ccccc4)CC3)cc2)c1C`, with -8% (inactive); and `CC(C)NCC(O)Cn1c2c(c3ccccc31)CCc1c-2cnn1-c1ccccc1` (configuration not stated), with -123% (inactive); and `CC(=O)N1CCN(c2ccc(NCc3cccc4ccccc34)cc2)CC1`, with -26% (inactive). `CN1CCN(c2ccc(NC(=O)COc3ccc(Cl)cc3Cl)cc2)CC1`: the inhibition was -13% (inactive). Then `CCN(CC)CCNc1ccc(CO)c2sc3ccccc3c(=O)c12`, with -23% (inactive); and `O=C(COc1ccccc1Cl)Nc1ccc(N2CCN(C(=O)c3ccccc3)CC2)cc1`, with -61% (inactive). On to `CCOc1ccc(Nc2nc(NCC3CCCO3)c3ccccc3n2)cc1` (configuration not stated), for which the inhibition is 12% (inactive). For the compound `COc1ccc(N2CCN(CCC(O)c3ccc4ccccc4c3)CC2)cc1` (configuration not stated), the inhibition was -79% (inactive). The result for `CNC(=S)N1N=C(c2ccc(OC)cc2)CC1c1ccc(N(C)C)cc1` (configuration not stated) reads -55% (inactive); that for `C#CCOCCOCCOCCNc1nc(N2CCN(C(=O)[C@H](CCCCN)n3cc([C@@H](N)C(C)CC)nn3)CC2)nc(N2CCN(C(=O)[C@H](Cc3cc4ccccc4[nH]3)n3cc([C@@H](N)C(C)CC)nn3)CC2)n1` (some centres not stated), -33% (inactive).

The values above are taken from PubChem BioAssay AID624481 (The Scripps Research Institute Molecular Screening Center, 2012).
